Only some compounds are listed: those with a hit (about 7.3% of all), similar ones and a draw of the others.
SMN2 splice up = increases expression of the SMN2 splice variant | AID 1458 | HEK293 SMN2-luciferase splicing reporter, luminescence, 30-36 h | Potency, µM (titrated, usually from 46.1 µM), actives largely listed as activators | 2.8% of 210,000 active; further: nearly all actives have a fitted effect of over 55% in size
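qHTS luciferase splicing reporter: luminescence rises when SMN2 exon 7 is included in transfected HEK293 cells. Compound exposure lasted 30-36 h at 37C, with 4.5 mM final sodium butyrate as control, followed by a ONE-Glo read.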
Rab9 promoter act = Rab9 promoter activation; Huh7 Rab9 promoter-luciferase reporter, luminescence, 24 h; Potency, µM (top dose mostly 9.22 µM), usual class: activators; 2.8% of 320,000 active; AID 485297; further: nearly all actives have a fitted effect of over 60% in size
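Steps: seed 1500 Huh7 Rab9-luc cells per well, rest 2 h at 37 °C; add compound in DMSO; incubate 24 h; add luciferase reagent, 10 min ambient; read luminescence.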
FLuc modulator = inhibits or activates purified firefly luciferase, miR-21 counter-screen; P08659; purified FLuc, Km substrates, luminescence inhibition; Potency, µM (titrated, usually from 57.5 µM), hits mostly inhibitors; 6.9% of 360,000 active; AID 588342; further: nearly all actives have a fitted effect of over 55% in size
Target sequence (P08659 whole entry, looked up): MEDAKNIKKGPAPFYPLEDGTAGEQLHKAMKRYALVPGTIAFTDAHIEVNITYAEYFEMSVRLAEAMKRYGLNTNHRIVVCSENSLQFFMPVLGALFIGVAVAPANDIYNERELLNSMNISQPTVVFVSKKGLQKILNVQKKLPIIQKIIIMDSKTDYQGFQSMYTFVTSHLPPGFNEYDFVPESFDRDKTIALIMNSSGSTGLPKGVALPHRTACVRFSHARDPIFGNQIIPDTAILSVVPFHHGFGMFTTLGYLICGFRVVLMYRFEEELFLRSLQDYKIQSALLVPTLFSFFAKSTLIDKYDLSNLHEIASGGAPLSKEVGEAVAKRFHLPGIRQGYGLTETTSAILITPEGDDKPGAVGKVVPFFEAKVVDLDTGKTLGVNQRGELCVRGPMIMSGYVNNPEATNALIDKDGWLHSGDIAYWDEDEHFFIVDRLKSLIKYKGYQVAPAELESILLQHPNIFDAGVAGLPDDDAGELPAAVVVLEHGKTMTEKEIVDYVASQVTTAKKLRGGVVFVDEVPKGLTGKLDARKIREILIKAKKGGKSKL
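Biochemical qHTS of compounds, final roughly 60 µM downward over six points, against 10 nM purified firefly luciferase using Km concentrations of substrates (10 uM D-luciferin, 10 uM ATP) in Tris acetate pH 7.5 buffer; luminescence output.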
ELG1 genotox = induces genotoxicity in HEK293T cells with luciferase-tagged ELG1. HEK293T ELG1-luciferase reporter, luminescence, 16 h. Potency, µM (titrated, usually from 46 µM), most hits filed as activators. 1.3% of 330,000 active. AID 504466; further: nearly all actives have a fitted effect of over 60% in size
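Quantitative HTS format in 1536-well plates. HEK293T ELG1-luciferase reporter cells receive test compound and are incubated 16 hr at 37 °C, 5% CO2; ONE-Glo added, 30 min room temperature, then luminescence read.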
NPC1 promoter act = activators of NPC1 promoter. Potency, µM (doses to about 9.22 µM), usual class: activators. Huh7 NPC1 promoter luciferase reporter, 24 h. 2.4% of 320,000 active. AID 485313; further: nearly all actives have a fitted effect of over 60% in size
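Luminescence read-out of NPC1 promoter-driven luciferase in stably transfected Huh7 cells; compounds delivered in DMSO and left 24 h at 37C, 5% CO2, qHTS titration format.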
p53 reactivator = mutant p53 re-activation in reporter cells; H1299 p53-A138V BP100-luciferase reporter, luminescence, 24 h; Potency, µM (titrated, usually from 92.2 µM), most hits filed as activators; 0.063% of 320,000 active; AID 504706; further: nearly all actives have a fitted effect of over 45% in size
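p53-null H1299 cells stably carrying temperature-sensitive p53-A138V and a BP100-luciferase reporter were pinned with compounds (4-point, 1:5 series) and held 24 hrs at 37 deg C. Luminescence was read 10 min after detection reagent.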
Hits are given with their value; [ ] = dose if it differs, or a comment. The call rests on the fitted dose curve; in most records, active means well fitted curve in the direction sought with a large enough effect; inconclusive means small, poorly fitted or top-dose-only effect, or another doubt; inactive means no such curve, though single readings can be large; an effect the other way counts as inactive or inconclusive.

How did CCOC(=O)CC(NC(=O)CCc1c(C)nc2c(c(C)nn2-c2ccc(C)c(C)c2)c1C)c1ccc(C)cc1 (stereo unspecified) do in these assays?
SMN2 splice up: inactive; FLuc modulator: inactive

How did Cc1noc(C)c1C(=O)N1CCC2(CCCN(C(=O)Nc3ccccc3)C2)CC1 do in these assays?
SMN2 splice up: inactive

What do the screens show for `COc1cccc(/C=N/NC(=O)c2ccccc2NC(=O)c2ccco2)c1OC`?
Rab9 promoter act: inactive; FLuc modulator: 11µM; ELG1 genotox: inactive; NPC1 promoter act: inactive; p53 reactivator: inactive

Results for O=C(O/N=C1\CCCc2ccccc21)C1CC1 ?
SMN2 splice up: inactive; Rab9 promoter act: inactive; FLuc modulator: inconclusive; ELG1 genotox: inactive; NPC1 promoter act: inactive; p53 reactivator: inactive

Results for Cc1ccc(N(CCC#N)C(=O)CSc2nc3ccccc3c(=O)[nH]2)cc1 ?
Rab9 promoter act: inactive; ELG1 genotox: inactive; NPC1 promoter act: inactive; p53 reactivator: inactive

What do the screens show for `CCOC(=O)N1CCN(C(=O)CSc2nnc(-c3ccc(C)c(C)c3)o2)CC1`?
SMN2 splice up: inactive; Rab9 promoter act: inactive; FLuc modulator: inconclusive; ELG1 genotox: inactive; NPC1 promoter act: inactive; p53 reactivator: inactive

What do the screens show for `COc1ccc(/C(N)=N/OC(=O)CSc2ccccc2)cc1OC`?
SMN2 splice up: inactive; Rab9 promoter act: inactive; FLuc modulator: 24µM; ELG1 genotox: 18µM; NPC1 promoter act: inactive; p53 reactivator: inconclusive

Results for Cc1ccc2[nH]c(C(=O)Nc3ccccc3)cc2c1 ?
FLuc modulator: 2.1µM

Results for O=C(Nc1ccc(OCC(=O)N2CCOCC2)cc1)c1cccc(Cl)c1 ?
Rab9 promoter act: inactive; FLuc modulator: 7.57µM; ELG1 genotox: inactive; NPC1 promoter act: inactive; p53 reactivator: inactive

What do the screens show for `Cc1nc2cc(-c3ccccc3)ccc2o1`?
SMN2 splice up: inactive; Rab9 promoter act: inactive; FLuc modulator: 12µM; ELG1 genotox: inactive; NPC1 promoter act: inactive; p53 reactivator: inconclusive

What do the screens show for `CC(C)c1cc(C(=O)Nc2cccnc2)no1`?
SMN2 splice up: 35.5µM; Rab9 promoter act: 2.82µM; FLuc modulator: inactive[2.3 µM]; ELG1 genotox: inconclusive; NPC1 promoter act: 3.98µM; p53 reactivator: inconclusive

Results for COc1ccc(C(=O)OCC(=O)c2ccc(CNC(C)=O)s2)cc1 ?
Rab9 promoter act: inactive; FLuc modulator: 10.7µM; ELG1 genotox: inactive; NPC1 promoter act: inactive; p53 reactivator: inconclusive

Results for CC(=O)c1cccc(S(=O)(=O)NCC2CCCCC2)c1 ?
SMN2 splice up: inconclusive; Rab9 promoter act: inconclusive; FLuc modulator: inactive; ELG1 genotox: inactive; NPC1 promoter act: 0.0005µM; p53 reactivator: inactive

Results for O=C(N/N=C/c1ccc(OC(=O)c2ccccc2Cl)cc1)c1ccccn1 ?
Rab9 promoter act: inconclusive; FLuc modulator: 1.5µM; ELG1 genotox: 8.2µM; NPC1 promoter act: 2.8µM; p53 reactivator: inconclusive

What do the screens show for `O=C(Nc1nc2ccccc2[nH]1)c1ccc(Br)o1`?
SMN2 splice up: 12.6µM; Rab9 promoter act: inconclusive; FLuc modulator: 9.53µM; ELG1 genotox: inconclusive; NPC1 promoter act: inconclusive; p53 reactivator: inactive

Results for CCn1cc(C(=O)NC2CCC(C)CC2)c(=O)c2cc(S(=O)(=O)N3CCCCC3)ccc21 (stereo unspecified) ?
SMN2 splice up: 12.6µM; Rab9 promoter act: inconclusive; FLuc modulator: 21.3µM; ELG1 genotox: inactive; NPC1 promoter act: inconclusive; p53 reactivator: inactive

What do the screens show for `COc1ccc(-c2cc(C(=O)Oc3cccc(C)c3)c3cc(C)ccc3n2)cc1`?
SMN2 splice up: inactive; FLuc modulator: inactive

What do the screens show for `Cc1ccccc1SCC(=O)Nc1cc(C(F)(F)F)ccc1N1CCOCC1`?
Rab9 promoter act: inactive; FLuc modulator: inactive; ELG1 genotox: inactive; NPC1 promoter act: inactive; p53 reactivator: inactive

What do the screens show for `COc1ccc(-c2noc(N3CCC(C(=O)Nc4cc(OC)ccc4OC)CC3)n2)cc1`?
Rab9 promoter act: inactive; FLuc modulator: inactive; ELG1 genotox: inactive; NPC1 promoter act: inactive

How did CCOC(=O)COc1ccc2c(=O)cc(-c3ccccc3)oc2c1 do in these assays?
Rab9 promoter act: inactive; FLuc modulator: inconclusive; ELG1 genotox: inactive; NPC1 promoter act: inactive; p53 reactivator: inactive

Results for CCOc1ccc(NS(=O)(=O)c2ccc3c(c2)N(C(C)=O)CCS3)cc1 ?
Rab9 promoter act: inactive; FLuc modulator: inactive; ELG1 genotox: inactive; NPC1 promoter act: inactive; p53 reactivator: inactive

What do the screens show for `COC(=O)c1ccc2c(c1)C(C)(C)C(/C=C/c1ccc(OC)c(OC)c1OC)=[N+]2C`?
SMN2 splice up: inactive; Rab9 promoter act: inactive; FLuc modulator: inconclusive; ELG1 genotox: inactive; NPC1 promoter act: inactive; p53 reactivator: inactive

Results for Cc1nc(N)sc1-c1csc(Nc2ccc(Cl)cn2)n1 ?
SMN2 splice up: inactive; Rab9 promoter act: inactive; FLuc modulator: 17µM; ELG1 genotox: inactive; NPC1 promoter act: inactive; p53 reactivator: inactive

What do the screens show for `O=C(CNC(=O)C1CCCCC1)Nc1ccc(Cl)cc1`?
SMN2 splice up: 11µM; Rab9 promoter act: inactive; FLuc modulator: inactive; ELG1 genotox: inconclusive; NPC1 promoter act: inactive; p53 reactivator: inactive

What do the screens show for `O=C(Nc1ccccc1)Nc1ccc(Cl)c([N+](=O)[O-])c1`?
SMN2 splice up: inactive; Rab9 promoter act: inactive; FLuc modulator: 19µM; ELG1 genotox: inactive; NPC1 promoter act: inactive; p53 reactivator: inactive

Results for CC1=C(C(=O)Nc2ccccc2C)C(c2sccc2C)n2ncnc2N1 (stereo unspecified) ?
FLuc modulator: inactive

What do the screens show for `CN(C)S(=O)(=O)c1ccc(C(=O)Nc2ccc(OCC(=O)N3CCOCC3)cc2)cc1`?
SMN2 splice up: inactive; Rab9 promoter act: inactive; FLuc modulator: 15.1µM; ELG1 genotox: inactive; NPC1 promoter act: inactive; p53 reactivator: inactive

Results for CCn1c(SCC(=O)Nc2nc(-c3ccc(C)cc3)cs2)nnc1-c1ccccc1 ?
SMN2 splice up: inactive; Rab9 promoter act: inactive; FLuc modulator: 24µM; ELG1 genotox: inactive; NPC1 promoter act: inactive; p53 reactivator: inactive

What do the screens show for `O=C(Nc1ccccc1Cl)Nc1ccnn1C1CCN(C(=O)CCN2CCCO2)CC1`?
Rab9 promoter act: inactive; FLuc modulator: inactive; ELG1 genotox: inactive; NPC1 promoter act: inactive; p53 reactivator: inactive

What do the screens show for `Cc1ccccc1OCC(=O)Nc1cccc(NC(=O)c2ccco2)c1`?
SMN2 splice up: inactive; Rab9 promoter act: inconclusive; FLuc modulator: 10.7µM; ELG1 genotox: inactive; NPC1 promoter act: inactive; p53 reactivator: inactive

Results for CCc1nc2oc3ccccc3c(=O)c2cc1C(=O)OC ?
Rab9 promoter act: 3.5µM; FLuc modulator: 13µM; ELG1 genotox: inconclusive; NPC1 promoter act: 3.2µM; p53 reactivator: inconclusive

What do the screens show for `COc1ccc(/C(N)=N/OC(=O)c2cc(-c3ccccc3)nc3ccccc23)cc1`?
SMN2 splice up: inactive; Rab9 promoter act: inactive; FLuc modulator: inconclusive; ELG1 genotox: inactive; NPC1 promoter act: inactive; p53 reactivator: inactive

What do the screens show for `CCN1CCCC1Cn1c(-c2ccccc2)nc2c(NCCOC)nc(C)nc21` (stereo unspecified)?
SMN2 splice up: inactive
